Results filed as inconclusive are left out. The source made the active and inactive calls. Rule for the calls, unless noted: active = hit-call score of the fitted dose curve at least 0.9, where 1 is the maximum; inconclusive = response in the unintended direction; inactive = score below 0.9.
Key:
[1] = ATG_TAL_CIS: Attagene CIS-FACTORIAL HepG2 Assay for human TAL Basal Promoter (AID 2282966; active = hit-call score of the fitted dose curve at least 0.9, where 1 is the maximum; inactive = score below 0.9;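 note: background control endpoint measuring basal TAL promoter reporter mRNA not a specific factor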); conditions: HepG2 Attagene cis-factorial TAL promoter reporter; actives raise or lower the signal
Summary of the method: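 Basal-promoter background-control endpoint from a multiplexed HepG2 reporter panel. Cells were exposed 24 h, then reporter mRNA was read by RT-PCR/CE fluorescence and fitted in both directions relative to DMSO.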

[2] = ATG_VDRE_CIS: Attagene CIS-FACTORIAL HepG2 Assay for human Vitamin D Receptor Element (VDRE) (AID 2282968; active = hit-call score of the fitted dose curve at least 0.9, where 1 is the maximum; inactive = score below 0.9); conditions: HepG2 VDRE cis-reporter transcription, actives raise or lower the signal
Summary of the method: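 Steps: transfect HepG2 with multiple reporter transcription units; dose chemicals 24 h; isolate RNA; RT-PCR; label with 6-FAM primer extension; HpaI digest; capillary electrophoresis. Curves fitted both directions against DMSO.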

[3] = molecular target: Nuclear receptor subfamily 1 group I member 3 (Homo sapiens) (UniProt Q14994); assay: ATG_CAR_TRANS: Attagene TRANS-FACTORIAL HepG2 Assay for human Constitutive Androstane Receptor (CAR) (AID 2282969); conditions: HepG2 Attagene TRANS-FACTORIAL CAR reporter;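 note: activators raise reporter mRNA above DMSO so AC50 marks induction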
Summary of the method: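 Steps: transient transfection of HepG2 with multiple GAL4-UAS reporter units; 24 h compound incubation; RNA isolation, RT-PCR, 6-FAM primer extension, HpaI digest; capillary electrophoresis. Gain-of-signal relative to DMSO negative control.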

[4] = molecular target: Estrogen receptor (Homo sapiens) (UniProt P03372); assay: ATG_ERa_TRANS: Attagene TRANS-FACTORIAL HepG2 Assay for human Estrogen Receptor alpha (ERa) (AID 2282970); conditions: HepG2 Attagene TRANS ERa GAL4 reporter, mRNA
Summary of the method: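 Gal4-fusion ERa transactivation, measured as reporter transcript level in transiently transfected HepG2 cells. Exposure 24 h; RT-PCR plus capillary electrophoresis with fluorescence detection.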

[5] = molecular target: Steroid hormone receptor ERR1 (Homo sapiens) (UniProt P11474); assay: ATG_ERRa_TRANS: Attagene TRANS-FACTORIAL HepG2 Assay for human Estrogen-Related Receptor alpha (ERRa) (AID 2282971); conditions: HepG2 Attagene TRANS reporter, ERRa transactivation
Summary of the method: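 HepG2 cells transiently transfected with GAL4-UAS reporter units and chimeric NR-Gal4 constructs; after 24 hour compound incubation, reporter mRNA quantified by RT-PCR, fluorescent labelling and capillary electrophoresis, gain of signal versus DMSO.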

[6] = molecular target: X-box-binding protein 1 (Homo sapiens) (UniProt P17861); assay: ATG_Xbp1_CIS: Attagene CIS-FACTORIAL HepG2 Assay for human X-box Binding Protein 1 (XBP1) (AID 2282972; active = hit-call score of the fitted dose curve at least 0.9, where 1 is the maximum; inactive = score below 0.9); conditions: HepG2 XBP1 cis-element reporter, Attagene multiplex; actives raise or lower the signal
Summary of the method: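 Human hepatoma HepG2, cis-element reporter system, 24 h treatment; mRNA quantified by RT-PCR/CE fluorescence; fit relative to DMSO.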

[7] = molecular target: Oxysterols receptor LXR-beta (Homo sapiens) (UniProt P55055); assay: ATG_LXRb_TRANS: Attagene TRANS-FACTORIAL HepG2 Assay for human Liver X Receptor beta (LXRb) (AID 2282981); conditions: HepG2 Attagene TRANS GAL4-LXRb reporter, mRNA
Summary of the method: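 Measures induction of a Gal4-driven reporter transcript in HepG2 cells expressing an exogenous LXRb-Gal4 fusion. Cells are exposed to compound for 24 h before RNA isolation and RT-PCR with capillary electrophoresis detection.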

[8] = ATG_M_06_TRANS: Attagene TRANS-FACTORIAL HepG2 Assay for M06 Transcription Factor (Internal Marker) (AID 2282983); conditions: HepG2 Attagene TRANS M06 internal marker reporter
Summary of the method: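 mRNA levels of a reporter transcript, quantified as FAM fluorescence on capillary electrophoresis, served as readout. HepG2 cells expressing exogenous GAL4-chimera reporter constructs were exposed for 24 h. Gain of signal over DMSO was evaluated.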

[9] = ATG_M_32_TRANS: Attagene TRANS-FACTORIAL HepG2 Assay for M32 Transcription Factor (Internal Marker) (AID 2282984); conditions: HepG2 Attagene TRANS M32 internal marker reporter
Summary of the method: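 After 24 h dosing of transfected HepG2 cells, total RNA was reverse-transcribed, reporter sequences PCR-amplified, 6-FAM labelled by primer extension and HpaI-digested before capillary electrophoresis. Signal increase over DMSO was fitted.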

[10] = molecular target: Nuclear receptor subfamily 4 group A member 2 (Homo sapiens) (UniProt P43354); assay: ATG_NURR1_TRANS: Attagene TRANS-FACTORIAL HepG2 Assay for human Nuclear Receptor Related Protein 1 (NURR1) (AID 2282985); conditions: HepG2 Attagene TRANS reporter, mRNA readout
Summary of the method: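 Chimeric NR-Gal4 fusion activity measured in HepG2 after 24 h treatment. Reporter transcripts detected by RT-PCR and capillary electrophoresis fluorescence; positive-direction curve fitting against DMSO.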

[11] = molecular target: Transcriptional activator Myb (Homo sapiens) (UniProt P10242); assay: ATG_Myb_CIS: Attagene CIS-FACTORIAL HepG2 Assay for human Myeloblastosis (Myb) Proto-Oncogene Transcription Factor (AID 2282986; active = hit-call score of the fitted dose curve at least 0.9, where 1 is the maximum; inactive = score below 0.9); conditions: HepG2 Attagene CIS-FACTORIAL Myb reporter transcription; actives raise or lower the signal
Summary of the method: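 Multiplexed cis-reporter system in HepG2: transient transfection, 24 h treatment, mRNA readout by RT-PCR and capillary electrophoresis. Both increases and decreases are scored versus DMSO negative control.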

[12] = molecular target: Nuclear respiratory factor 1 (Homo sapiens) (UniProt Q16656); assay: ATG_NRF1_CIS: Attagene CIS-FACTORIAL HepG2 Assay for human Nuclear Respiratory Factor 1 (NRF1) Orphan Gene (AID 2282987; active = hit-call score of the fitted dose curve at least 0.9, where 1 is the maximum; inactive = score below 0.9); conditions: HepG2 NRF1 cis-element reporter, Attagene multiplex; actives raise or lower the signal
Summary of the method: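 Endogenous factor activity was captured via cis-element-driven reporter transcripts in HepG2 cells. Following 24 h chemical treatment, transcripts were quantified by RT-PCR and capillary electrophoresis.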

[13] = ATG_M_19_TRANS: Attagene TRANS-FACTORIAL HepG2 Assay for M19 Transcription Factor (Internal Marker) (AID 2282974); conditions: HepG2 Attagene TRANS-FACTORIAL M19 internal marker reporter
Summary of the method: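 Gain-of-signal in reporter mRNA, relative to DMSO, was scored from capillary electrophoresis fluorescence. HepG2 cells carried transiently transfected multiple reporter transcription units and were incubated with test chemicals for 24 h.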

[14] = ATG_GAL4_TRANS: Attagene TRANS-FACTORIAL HepG2 Assay for GAL4 (Internal Marker) (AID 2282976); conditions: HepG2 Attagene TRANS GAL4 internal marker reporter
Summary of the method: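 Background-control readout: GAL4-UAS reporter transcript in transiently transfected HepG2 cells after 24 h compound exposure. Measured by RT-PCR, 6-FAM primer extension, HpaI digest and capillary electrophoresis; gain-of-signal fit versus DMSO.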

[15] = molecular target: Glucocorticoid receptor (Homo sapiens) (UniProt P04150); assay: ATG_GR_TRANS: Attagene TRANS-FACTORIAL HepG2 Assay for human Glucocorticoid Receptor (GR) (AID 2282978); conditions: HepG2 Attagene TRANS GR reporter, mRNA transcription;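 note: activators score as hits since higher reporter transcript over DMSO is fitted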
Summary of the method: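 HepG2 transient transfection, multiple reporter units, GAL4-UAS under NR-GAL4 chimera control. 24 h treatment. Reporter mRNA by RT-PCR/CE fluorescence, DMSO as negative control.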

[16] = molecular target: Oxysterols receptor LXR-alpha (Homo sapiens) (UniProt Q13133); assay: ATG_LXRa_TRANS: Attagene TRANS-FACTORIAL HepG2 Assay for human Liver X Receptor alpha (LXRa) (AID 2282980); conditions: HepG2 Attagene TRANS reporter, LXRa transactivation
Summary of the method: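 HepG2 cells transiently transfected with GAL4-UAS reporter units for chimeric NR-Gal4 proteins, exposed to chemicals for 24 h. Reporter mRNA quantified by RT-PCR and capillary electrophoresis; gain of signal fitted relative to DMSO.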

[17] = molecular target: Bile acid receptor (Homo sapiens) (UniProt Q96RI1); assay: ATG_FXR_TRANS: Attagene TRANS-FACTORIAL HepG2 Assay for Farnesoid X Receptor (FXR) (AID 2282979); conditions: HepG2 Attagene TRANS FXR-GAL4 reporter transcription;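 note: hits raise reporter mRNA above DMSO so AC50 marks FXR activation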
Summary of the method: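 HepG2 cells were transiently transfected with GAL4-UAS reporters driven by chimeric NR-Gal4 proteins and dosed for 24 h. Reporter mRNA was quantified by RT-PCR, fluorescent labelling, HpaI digestion and capillary electrophoresis, with gain of signal scored versus DMSO.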

[18] = molecular target: Hepatocyte nuclear factor 4-alpha (Homo sapiens) (UniProt P41235); assay: ATG_HNF4a_TRANS: Attagene TRANS-FACTORIAL HepG2 Assay for human Hepatocyte Nuclear Factor 4 alpha (HNF4a) (AID 2282982); conditions: HepG2 HNF4a transactivation reporter, mRNA readout
Summary of the method: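 In this trans-factorial format, a chimeric HNF4a-GAL4 fusion drives a GAL4-UAS reporter in transfected HepG2 liver cells. After 24 h treatment, reporter mRNA induction is measured by RT-PCR with capillary electrophoresis, relative to DMSO.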

[19] = ATG_TGFb_CIS: Attagene CIS-FACTORIAL HepG2 Assay for human Transforming Growth Factor (TGF) (AID 2282967; active = hit-call score of the fitted dose curve at least 0.9, where 1 is the maximum; inactive = score below 0.9); conditions: HepG2 Attagene CIS TGFb reporter, mRNA transcription; actives raise or lower the signal
Summary of the method: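 Transient MRTU transfection of HepG2 (FuGene 6). Dose 24 h. TriZol RNA, oligo(dT) RT, PCR, 6-FAM primer extension, HpaI cut, CE. Bidirectional fit, DMSO = baseline.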

[20] = molecular target: Estrogen-related receptor gamma (Homo sapiens) (UniProt P62508); assay: ATG_ERRg_TRANS: Attagene TRANS-FACTORIAL HepG2 Assay for human Estrogen-Related Receptor gamma (ERRg) (AID 2282977); conditions: HepG2 Attagene TRANS reporter, ERRg transactivation;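 note: hits increase reporter signal over DMSO so potencies reflect activators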
Summary of the method: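 Exogenous NR-Gal4 chimera activity measured as reporter transcript induction after 24 h in transiently transfected HepG2 cells. RNA reverse-transcribed, PCR-amplified, 6-FAM-labelled and resolved by capillary electrophoresis; increase over DMSO baseline.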

Measured: AC50

Sequence of Estrogen receptor (Homo sapiens) (P03372 whole entry, looked up, the tested form may be a part): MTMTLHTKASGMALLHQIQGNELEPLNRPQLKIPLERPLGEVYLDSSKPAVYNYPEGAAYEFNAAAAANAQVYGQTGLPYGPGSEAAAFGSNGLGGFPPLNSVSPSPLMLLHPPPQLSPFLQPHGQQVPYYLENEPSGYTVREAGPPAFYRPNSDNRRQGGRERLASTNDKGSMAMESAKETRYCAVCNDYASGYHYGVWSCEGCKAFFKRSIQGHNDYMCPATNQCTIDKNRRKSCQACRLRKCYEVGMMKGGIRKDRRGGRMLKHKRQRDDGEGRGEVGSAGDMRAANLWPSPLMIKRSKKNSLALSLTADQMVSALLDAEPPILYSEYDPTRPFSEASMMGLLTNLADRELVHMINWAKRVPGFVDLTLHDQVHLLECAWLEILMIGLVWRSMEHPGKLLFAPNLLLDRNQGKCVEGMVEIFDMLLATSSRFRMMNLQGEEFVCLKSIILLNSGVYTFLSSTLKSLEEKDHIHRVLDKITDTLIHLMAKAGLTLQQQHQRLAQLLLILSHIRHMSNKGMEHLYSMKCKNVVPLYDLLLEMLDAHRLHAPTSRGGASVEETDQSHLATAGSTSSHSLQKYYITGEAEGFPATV
Sequence of Nuclear receptor subfamily 1 group I member 3 (Homo sapiens) (Q14994 whole entry, looked up, the tested form may be a part): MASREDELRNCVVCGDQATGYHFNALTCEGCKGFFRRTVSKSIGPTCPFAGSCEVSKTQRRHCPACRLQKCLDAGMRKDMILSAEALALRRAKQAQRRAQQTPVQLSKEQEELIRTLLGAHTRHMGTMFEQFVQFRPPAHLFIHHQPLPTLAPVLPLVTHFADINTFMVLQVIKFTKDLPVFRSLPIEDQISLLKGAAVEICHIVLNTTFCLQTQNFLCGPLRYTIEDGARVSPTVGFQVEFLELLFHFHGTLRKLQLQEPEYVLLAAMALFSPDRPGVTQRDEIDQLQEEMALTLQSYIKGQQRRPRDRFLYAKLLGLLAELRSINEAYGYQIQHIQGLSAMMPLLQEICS
Sequence of Steroid hormone receptor ERR1 (Homo sapiens) (P11474 whole entry, looked up, the tested form may be a part): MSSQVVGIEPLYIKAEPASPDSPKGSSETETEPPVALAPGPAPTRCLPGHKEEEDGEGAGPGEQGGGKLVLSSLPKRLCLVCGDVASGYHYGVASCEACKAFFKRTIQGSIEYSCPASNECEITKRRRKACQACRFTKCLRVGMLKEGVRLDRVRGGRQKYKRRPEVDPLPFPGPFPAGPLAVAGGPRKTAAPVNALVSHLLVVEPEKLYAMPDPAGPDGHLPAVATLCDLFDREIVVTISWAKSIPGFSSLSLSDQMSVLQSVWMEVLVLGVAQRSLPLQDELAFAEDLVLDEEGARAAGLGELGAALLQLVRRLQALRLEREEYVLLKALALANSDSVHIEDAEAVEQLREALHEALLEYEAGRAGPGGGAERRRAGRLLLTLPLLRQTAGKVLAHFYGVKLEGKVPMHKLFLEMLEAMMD
Sequence of X-box-binding protein 1 (Homo sapiens) (P17861 whole entry, looked up): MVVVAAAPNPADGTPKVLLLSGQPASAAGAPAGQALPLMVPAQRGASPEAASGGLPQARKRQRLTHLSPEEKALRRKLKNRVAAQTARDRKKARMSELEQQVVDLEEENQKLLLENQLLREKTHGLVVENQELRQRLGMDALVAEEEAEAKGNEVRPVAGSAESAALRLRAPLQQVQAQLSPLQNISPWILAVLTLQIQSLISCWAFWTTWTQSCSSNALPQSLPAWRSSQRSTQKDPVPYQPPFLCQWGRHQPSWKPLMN
Sequence of Hepatocyte nuclear factor 4-alpha (Homo sapiens) (P41235 whole entry, looked up, the tested form may be a part): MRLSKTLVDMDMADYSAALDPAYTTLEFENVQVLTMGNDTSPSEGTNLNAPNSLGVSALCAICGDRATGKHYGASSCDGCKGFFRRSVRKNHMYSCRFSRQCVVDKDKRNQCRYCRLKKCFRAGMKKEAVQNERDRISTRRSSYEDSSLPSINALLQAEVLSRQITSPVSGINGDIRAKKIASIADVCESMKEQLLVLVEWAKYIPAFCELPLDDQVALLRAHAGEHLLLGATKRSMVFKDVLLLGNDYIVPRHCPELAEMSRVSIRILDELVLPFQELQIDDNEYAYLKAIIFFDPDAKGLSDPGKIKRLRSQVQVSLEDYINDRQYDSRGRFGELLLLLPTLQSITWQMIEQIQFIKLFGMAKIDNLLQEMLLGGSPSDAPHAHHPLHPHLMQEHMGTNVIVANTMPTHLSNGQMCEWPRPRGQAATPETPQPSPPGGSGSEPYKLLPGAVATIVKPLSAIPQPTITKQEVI
Sequence of Nuclear respiratory factor 1 (Homo sapiens) (Q16656 whole entry, looked up): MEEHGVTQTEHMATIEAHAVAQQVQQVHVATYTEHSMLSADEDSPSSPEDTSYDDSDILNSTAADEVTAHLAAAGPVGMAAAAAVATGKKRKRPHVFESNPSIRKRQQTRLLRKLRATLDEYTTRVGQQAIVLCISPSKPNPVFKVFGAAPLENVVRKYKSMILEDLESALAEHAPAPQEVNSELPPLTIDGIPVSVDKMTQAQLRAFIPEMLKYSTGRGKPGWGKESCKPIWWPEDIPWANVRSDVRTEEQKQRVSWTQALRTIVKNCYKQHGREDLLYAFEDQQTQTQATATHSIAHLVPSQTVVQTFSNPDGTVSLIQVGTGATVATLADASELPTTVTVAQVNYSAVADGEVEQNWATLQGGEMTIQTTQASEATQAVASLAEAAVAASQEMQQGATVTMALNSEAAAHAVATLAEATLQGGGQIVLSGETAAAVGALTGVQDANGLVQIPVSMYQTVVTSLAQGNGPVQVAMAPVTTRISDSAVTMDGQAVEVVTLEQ
Sequence of Nuclear receptor subfamily 4 group A member 2 (Homo sapiens) (P43354 whole entry, looked up, the tested form may be a part): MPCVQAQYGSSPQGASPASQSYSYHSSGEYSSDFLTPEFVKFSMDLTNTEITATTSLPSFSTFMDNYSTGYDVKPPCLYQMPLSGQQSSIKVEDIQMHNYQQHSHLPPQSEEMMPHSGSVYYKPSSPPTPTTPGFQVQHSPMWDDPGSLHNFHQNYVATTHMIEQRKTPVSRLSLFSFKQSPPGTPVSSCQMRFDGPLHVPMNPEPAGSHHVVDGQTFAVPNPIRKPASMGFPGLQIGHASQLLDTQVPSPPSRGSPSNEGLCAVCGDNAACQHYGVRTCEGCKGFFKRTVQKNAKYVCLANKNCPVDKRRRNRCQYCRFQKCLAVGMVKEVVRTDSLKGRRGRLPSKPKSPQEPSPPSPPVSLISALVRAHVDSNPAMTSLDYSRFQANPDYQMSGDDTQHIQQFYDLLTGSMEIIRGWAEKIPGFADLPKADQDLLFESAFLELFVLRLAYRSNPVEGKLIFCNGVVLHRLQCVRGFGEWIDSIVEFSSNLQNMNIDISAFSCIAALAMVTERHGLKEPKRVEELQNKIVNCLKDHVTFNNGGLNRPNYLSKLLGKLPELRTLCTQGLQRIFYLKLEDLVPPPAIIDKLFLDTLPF
Sequence of Oxysterols receptor LXR-beta (Homo sapiens) (P55055 whole entry, looked up, the tested form may be a part): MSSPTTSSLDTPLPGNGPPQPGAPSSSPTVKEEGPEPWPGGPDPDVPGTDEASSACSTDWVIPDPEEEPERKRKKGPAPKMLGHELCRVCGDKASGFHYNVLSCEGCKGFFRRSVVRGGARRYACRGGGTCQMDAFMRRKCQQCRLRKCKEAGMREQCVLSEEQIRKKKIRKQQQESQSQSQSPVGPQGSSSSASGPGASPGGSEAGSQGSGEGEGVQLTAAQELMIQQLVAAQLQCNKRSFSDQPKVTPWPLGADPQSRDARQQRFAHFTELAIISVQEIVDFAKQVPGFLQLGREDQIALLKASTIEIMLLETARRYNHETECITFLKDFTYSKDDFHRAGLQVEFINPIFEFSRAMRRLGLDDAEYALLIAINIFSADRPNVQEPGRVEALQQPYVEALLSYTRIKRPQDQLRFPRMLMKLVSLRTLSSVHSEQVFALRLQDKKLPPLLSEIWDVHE
Sequence of Transcriptional activator Myb (Homo sapiens) (P10242 whole entry, looked up): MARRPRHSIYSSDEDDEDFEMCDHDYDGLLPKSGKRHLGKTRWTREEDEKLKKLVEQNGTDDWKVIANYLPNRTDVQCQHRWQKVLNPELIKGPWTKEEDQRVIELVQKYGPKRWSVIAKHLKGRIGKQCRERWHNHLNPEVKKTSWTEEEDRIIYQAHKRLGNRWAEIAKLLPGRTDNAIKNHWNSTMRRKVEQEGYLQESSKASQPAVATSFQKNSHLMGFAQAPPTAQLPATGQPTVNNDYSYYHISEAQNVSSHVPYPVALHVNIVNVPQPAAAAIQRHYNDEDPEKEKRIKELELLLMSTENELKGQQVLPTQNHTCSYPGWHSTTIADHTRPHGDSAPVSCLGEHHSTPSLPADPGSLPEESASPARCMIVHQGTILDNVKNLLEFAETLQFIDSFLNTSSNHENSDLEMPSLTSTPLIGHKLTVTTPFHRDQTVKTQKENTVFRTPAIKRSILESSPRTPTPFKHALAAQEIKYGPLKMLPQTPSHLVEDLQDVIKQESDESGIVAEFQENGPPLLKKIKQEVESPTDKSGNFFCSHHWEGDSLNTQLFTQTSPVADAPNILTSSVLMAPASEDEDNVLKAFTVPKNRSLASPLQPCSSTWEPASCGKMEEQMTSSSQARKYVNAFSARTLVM
Sequence of Bile acid receptor (Homo sapiens) (Q96RI1 whole entry, looked up, the tested form may be a part): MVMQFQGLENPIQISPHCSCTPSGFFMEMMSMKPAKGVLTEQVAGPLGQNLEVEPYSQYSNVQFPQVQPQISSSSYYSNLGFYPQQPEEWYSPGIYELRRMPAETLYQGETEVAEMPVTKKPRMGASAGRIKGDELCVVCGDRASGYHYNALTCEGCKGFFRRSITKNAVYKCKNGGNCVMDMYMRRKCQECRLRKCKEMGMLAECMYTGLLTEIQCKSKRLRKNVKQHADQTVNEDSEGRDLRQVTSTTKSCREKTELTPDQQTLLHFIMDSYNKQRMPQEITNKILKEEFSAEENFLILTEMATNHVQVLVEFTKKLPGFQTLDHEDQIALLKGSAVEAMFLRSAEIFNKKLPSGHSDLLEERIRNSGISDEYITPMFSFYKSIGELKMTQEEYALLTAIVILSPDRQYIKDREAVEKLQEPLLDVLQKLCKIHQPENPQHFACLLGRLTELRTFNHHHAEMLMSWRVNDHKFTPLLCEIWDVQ

CC(C)(C)C(=O)CCc1ccc(Cl)cc1
active: [2] 41.2 µM | [4] 17.7 µM
inactive: [1] | [3] | [5] | [6] | [7] | [8] | [9] | [10] | [11] | [12]

CC(C)c1ccc(C#N)cc1
inactive: [1] | [2] | [4] | [5] | [6] | [13] | [14] | [15] | [11] | [12]

O=C(Nc1ccccc1SSc1ccccc1NC(=O)c1ccccc1)c1ccccc1
inactive: [1] | [3] | [4] | [5] | [6] | [16] | [7] | [9] | [10] | [11] | [12]

O=S(=O)(O)c1cc(S(=O)(=O)O)c2ccc3c(S(=O)(=O)O)cc(S(=O)(=O)O)c4ccc1c2c43
inactive: [1] | [2] | [4] | [5] | [6] | [13] | [17] | [16] | [7] | [18] | [8] | [9] | [10] | [11] | [12]

C=CC(=O)OCCC(=O)O
inactive: [1] | [2] | [3] | [5] | [6] | [14] | [18] | [8] | [9] | [11] | [12]

Cc1cc(C)c(C)c(C)c1
inactive: [1] | [2] | [3] | [5] | [6] | [13] | [14] | [7] | [8] | [9] | [10] | [11] | [12]

CCCCCCCCCCC=CC#N
inactive: [1] | [2] | [3] | [6] | [17] | [9] | [10] | [11] | [12]
active: [4] 73.1 µM

CC(=O)Oc1ccc(C)cc1
inactive: [1] | [19] | [6] | [13] | [14] | [9] | [10] | [12]

N#[N+]c1ccc2c(S(=O)(=O)[O-])cccc2c1O
inactive: [1] | [2] | [3] | [4] | [5] | [6] | [13] | [14] | [20] | [7] | [18] | [9] | [10] | [11] | [12]

O=C(O)c1cc2ccccc2nc1C(=O)O
inactive: [1] | [2] | [6] | [7] | [18] | [8] | [10] | [11] | [12]
